High-throughput results as filed in PubChem BioAssay.
Shown are actives, neighbours in structure and some others; about 2.8% of the full set was active somewhere.
IP6K1 inhibitor: inhibitors of human IP6K1. Q92551. IP6K1 kinase, ADP-Glo luminescence, 2 h; hits give low values. activity change, % (series mostly up to about 58 µM). 140,000 compounds, 0.81% hits. AID 1645851; in the data active = activity change below about -25%
Target sequence (Q92551 whole entry, looked up): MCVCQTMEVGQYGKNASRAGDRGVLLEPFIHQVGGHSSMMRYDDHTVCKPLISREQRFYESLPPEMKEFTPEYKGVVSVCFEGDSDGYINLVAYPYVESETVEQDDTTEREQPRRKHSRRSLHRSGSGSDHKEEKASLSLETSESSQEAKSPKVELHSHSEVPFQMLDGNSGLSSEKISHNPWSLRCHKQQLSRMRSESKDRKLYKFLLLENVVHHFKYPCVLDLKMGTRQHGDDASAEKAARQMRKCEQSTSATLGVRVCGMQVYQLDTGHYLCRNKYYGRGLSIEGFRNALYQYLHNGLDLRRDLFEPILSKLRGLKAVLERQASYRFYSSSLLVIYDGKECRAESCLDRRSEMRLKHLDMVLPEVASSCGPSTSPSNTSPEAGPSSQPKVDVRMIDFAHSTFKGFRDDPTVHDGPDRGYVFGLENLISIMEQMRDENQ
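ADP-Glo luminescence measures ADP made by human IP6K1 during a 2 h RT reaction with ATP/IP6 (mix at 1.3 mM/130 uM); top library doses 57.5 and 19.1 uM final.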
KDM5B inhibitor: KDM5B demethylase inhibition. Q9UGL1. 220,000 compounds, 2.6% hits. AID 1347165. Potency, µM (highest dose often 57.7 µM), actives largely listed as inhibitors. KDM5B demethylase, FDH-coupled NADH fluorescence (FDH is formaldehyde dehydrogenase); also: nearly all actives have a fitted effect of over 70% in size
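Coupled FDH/NAD⁺ fluorescence readout. KDM5BΔAP 200 nM final; compound titration, 10 min RT preincubation; substrate mix 12.5 µM H3K4me3, 25 µM 2-OG, 50 µM Fe(II), 100 µM ascorbate, 0.25 mM NAD⁺, 0.25 U/mL FDH; ΔRFU over 30 min.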
HEK293 viab: counter-screen for SNCA expression inhibitors: cell viability. HEK-293-SNCA-luc viability, GF-AFC fluorescence, 24 h. Potency, µM (titrated, usually from 57.1 µM), hits mostly cytotoxic. 150,000 compounds, 0.12% hits. AID 1671193; also: nearly all actives have a fitted effect of over 30% in size
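HEK-293-SNCA-luc cells (1500/well) plated 24 h, then exposed 24 h to a dilution series; GF-AFC added 30 min at 37C, fluorescence 405/540 nm; normalised to medium-only and DMSO wells, Hill fit.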
SNCA expr inh: inhibitors of alpha-synuclein (SNCA) gene expression | HEK-293 SNCA-luciferase knock-in, luminescence, 24 h | Potency, µM (titrated, usually from 57.2 µM), most hits filed as inhibitors | 140,000 compounds, 0.17% hits | AID 1671194; also: nearly all actives have a fitted effect of over 45% in size
Numbers stand for hits; n = inactive; u = inconclusive; x = not tested or not shown. Unless noted, calls follow the shape of the dose curve; as a rule, active = well fitted curve in the direction sought with a large enough effect; inconclusive = small, poorly fitted or top-dose-only effect, or another doubt; inactive = no such curve, though single readings can be large; an effect the other way counts as inactive or inconclusive.

SMILES	IP6K1 inhibitor	KDM5B inhibitor	HEK293 viab	SNCA expr inh
COCCNc1ccc(-c2noc([C@@H]3CCCN3C3CCOCC3)n2)cn1	n	u	n	n
CC(C)c1ccc(CC(=O)N2CCCc3ncc(C(=O)Nc4cccc(Cl)c4)cc32)cc1	n	28µM	u	u
Cc1cccc(NC(=O)c2cc3c(N4CCSCC4)nc(C)cn3n2)c1	n	32µM	n	n
CCS(=O)(=O)c1ccc2oc([C@H]3CCN(Cc4c[nH]c5ccccc45)C3)nc2c1	n	32µM	n	n
CC(Sc1cccc[n+]1[O-])C(=O)Nc1cccc2ccccc12 (stereo not drawn)	x	n	x	x
Cc1ccc(S(=O)(=O)NCc2ccc(C(=O)N3CCN(c4cccc(C)c4C)CC3)cc2)cc1	x	n	x	x
CCOc1ccccc1CN(CCc1ccc2c(c1)OCO2)Cc1cccc(OC)c1OC	n	u	n	u
COc1ccc(NC(=O)c2cc3c(N4CCSCC4)nc(C)cn3n2)cc1	n	14µM	n	n
COc1ccc(-c2ccc3c(c2)C(=O)N2CCN(C(=O)c4cccnc4)C[C@@H]2C(=O)N3)cc1	n	u	n	n
Cc1ccc(F)c(NC(=O)CCc2c(C)nc(C)[nH]c2=O)c1	x	n	x	x
O=C1COc2ccc(-c3ccncc3)nc2CN1Cc1ccccc1	n	35.5µM	n	n
Cc1noc(-c2ccn3c(CNC(=O)c4cccc(F)c4)nnc3c2)n1	n	28µM	n	u
CC(=O)NC1(C)CCN(Cc2cccc(-c3ccc(N4CCOCC4)cc3)c2)C1 (stereo not drawn)	n	32µM	n	n
O=C(NCC(F)(F)F)C1CCCN(c2nc3ncccc3o2)C1 (stereo not drawn)	n	22.4µM	n	n
O=C(CSc1ncnc2ccccc12)Nc1cc(C(F)(F)F)cc(C(F)(F)F)c1	x	n	x	x
CC(=O)NCc1ccc(S(=O)(=O)N2CCN(c3ccccn3)CC2)cc1	x	n	x	x
CN(C(=O)Nc1ccccc1F)C(c1ccc(Cl)cc1)c1nccn1C (stereo not drawn)	x	n	x	x
CNc1ccc(C)cc1C(=O)N1CCN(C)C2(CCN(C)CC2)C1	n	20µM	n	n
CN(C)C(=O)c1ccc2c(c1)n(Cc1ccc(F)cc1)c(=O)c1ccnn12	n	28µM	n	n
Oc1ccccc1CN[C@H]1[C@H](O)[C@@H](N2CCN(c3ccccc3)CC2)[C@@H]2OC[C@H]1O2	n	u	n	n
O=C(CCc1cc(Cl)no1)N1CCc2nc3cc(-c4ccccc4)[nH]n3c(=O)c2C1	n	7.9µM	n	u
O=C1NC2(CCCN([S+](=O)([O-])c3cccc(C(F)(F)F)c3)C2)COc2ccccc21 (stereo not drawn)	n	35µM	n	n
Cc1cc(C(F)(F)F)nc(CCNC(=O)C2NCCc3[nH]cnc32)n1 (stereo not drawn)	n	n	n	n
Cc1ccc(C)c(N2CCN(C(=O)c3noc(-c4ccc[nH]c4=O)n3)CC2)c1	n	28µM	n	n
Cc1cc(Cl)ccc1OCc1n[nH]c(=S)n1C	x	n	x	x
SMILES	IP6K1 inhibitor	KDM5B inhibitor	HEK293 viab	SNCA expr inh
Cc1nnc(-c2cc(-c3cccc(O)c3)ccn2)n1-c1ccccc1	n	n	n	n
c1ccc(Nc2cc3c(cn2)CN(Cc2ccccn2)CCN3)cc1	n	32µM	n	n
O=C(NCc1ccc(F)cc1)c1nc(-c2ccsc2)c2ccccn12	n	25µM	n	n
COC(=O)C1=C(C)NC(=O)NC1c1cccc(Oc2ccc(Cl)cc2)c1 (stereo not drawn)	x	n	x	x
O=C(NCc1ccccn1)c1nc(-c2cccnc2)c2ccccn12	n	n	n	n
CCCN1CCN(C(=O)c2ccc3c(c2)n(CC)c(=O)c2ccnn23)CC1	n	u	n	n
O=C(NCc1ccncc1)c1ccc2nccn2c1	n	u	n	n
CC1=C[C@@H](CC#N)[C@H](C(C)C)C[C@H]1CC(=O)N1CCN(c2cnccn2)CC1	n	35.5µM	n	u
CC1CCN(c2nc3ccccc3nc2SCC(=O)N2CCCCCC2)CC1	x	n	x	x
FC(F)(F)c1cccc(-c2noc(-c3ccc(NCCN4CCOCC4)nc3)n2)c1	n	u	n	u
COc1ccc2c(c1)CCCC2=O	n	x	n	n
O=C(O)c1cc(-c2ccco2)nc2cc(Br)ccc12	x	n	x	x
CCCn1cc(-c2ccnc(NC3CCN(Cc4ccccn4)CC3)n2)c(C)n1	n	28µM	n	u
CCOc1ccc(C2Cn3nnc(-c4nc(-c5cccc(C)c5)no4)c3CO2)cc1 (stereo not drawn)	n	20µM	n	n
